Only some compounds are listed: those with a hit (about 19% of all), similar ones and a draw of the others.
ELG1 DNA repair: qHTS screen for small molecules that inhibit ELG1-dependent DNA repair in human embryonic kidney (HEK293T) cells expressing luciferase-tagged ELG1; Potency, µM (series often up to 46.1 µM), without a hit: at the top dose activity change, negative = inhibition, usual class: inhibitors; 2.3% of 330,000 active; HEK293T ELG1-luciferase reporter, luminescence, 16 h; DNA damage induced by 5-fluorouridine; also: potency is read from the fitted curve at half-maximal effect; nearly all actives have a fitted effect of over 55% in size
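Overnight (16 hr) co-exposure of 2,000 cells/well to 5-fluorouridine and compound at 37 °C preceded detection. Luciferase was quantified via ONE-Glo luminescence; loss of signal denotes inhibition.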
IL-1B inflam inh: qHTS for Inhibitors of Inflammasome Signaling: IL-1-beta AlphaLISA Primary Screen; 4.7% of 360,000 active; AID 743279, 2014; THP-1 LPS/ATP IL-1B secretion, AlphaLISA, 16 h; stronger effect = lower value; activity change, % at 57.5 µM; in the data active = activity change below about -50%; inconclusive = mostly about -30% to -49%
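THP-1 cells pretreated 1 hr with compounds (up to 57.5 uM final), then stimulated with LPS (250 ng/mL final) plus ATP (1.25 mM final); secreted IL-1B measured by AlphaLISA after 16 hr, decreased signal indicating inhibition.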
TDP1 cell CPT: qHTS for Inhibitors of human tyrosyl-DNA phosphodiesterase 1 (TDP1): qHTS in cells in presence of CPT. chicken DT40 Tdp1-/-;hTDP1 cells + 20 nM CPT, ATP luminescence, 48 h. Potency, µM (highest dose often 46.2 µM), for inactives: top-dose activity change, negative = growth inhibition, hits mostly inhibitors. 12% of 420,000 active; also: potency is read from the fitted curve at half-maximal effect; nearly all actives have a fitted effect of over 55% in size
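Chicken DT40 Tdp1-/- cells stably complemented with human TDP1 were seeded at 400 cells/well in medium containing 20 nM camptothecin, exposed to pin-transferred compounds, and grown at 37 °C for at least 48 hr. Viability was read as ATP luminescence.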
Giardia killer: Small Molecules that selectively kill Giardia lamblia: qHTS | Giardia lamblia trophozoite viability | activity change, % at 7.66 µM, hits read low | 0.15% of 340,000 active | AID 540267, 2011; in the data active = activity change below about -80%; inconclusive = between about -30% and that limit;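 also: parasites exposed to compound for two days anaerobically before the ATP read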
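Giardia lamblia trophozoites (100 cells/well) were incubated with compounds for 48 h at 37 deg C under anaerobic conditions. Viability was read as ATP content by one-step luminescence after 15-30 min at room temperature.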
DT40 TDP1 no CPT: qHTS for Inhibitors of human tyrosyl-DNA phosphodiesterase 1 (TDP1): qHTS in cells in absence of CPT; DT40 Tdp1-/- hTDP1 cells, no CPT, ATP luminescence, 48 h; Potency, µM (top dose mostly 46.2 µM), for inactives: at the highest dose activity change, negative = growth inhibition, usual class: inhibitors; 15% of 420,000 active; also: potency is read from the fitted curve at half-maximal effect; nearly all actives have a fitted effect of over 55% in size
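Growth kinetics read by CellTiter-Glo luminescence after ≥48 hr at 37 °C. Cells: DT40 Tdp1-/- stably carrying human TDP1, 400 per well, compound exposure in the absence of CPT (DMSO vehicle).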
TDP1 block: qHTS Assay for Inhibitors of Tyrosyl-DNA Phosphodiesterase (TDP1); Tyrosyl-DNA phosphodiesterase 1 (Homo sapiens), Q9NUW8; recombinant TDP1, AlphaScreen DNA substrate cleavage; Potency, µM (series often up to 130 µM), inactives show top-dose activity change, negative = inhibition, actives largely listed as inhibitors; 0.28% of 350,000 active; AID 485290, 2010; also: potency is read from the fitted curve at half-maximal effect; nearly all actives have a fitted effect of over 40% in size
Target sequence (Q9NUW8 whole entry, looked up): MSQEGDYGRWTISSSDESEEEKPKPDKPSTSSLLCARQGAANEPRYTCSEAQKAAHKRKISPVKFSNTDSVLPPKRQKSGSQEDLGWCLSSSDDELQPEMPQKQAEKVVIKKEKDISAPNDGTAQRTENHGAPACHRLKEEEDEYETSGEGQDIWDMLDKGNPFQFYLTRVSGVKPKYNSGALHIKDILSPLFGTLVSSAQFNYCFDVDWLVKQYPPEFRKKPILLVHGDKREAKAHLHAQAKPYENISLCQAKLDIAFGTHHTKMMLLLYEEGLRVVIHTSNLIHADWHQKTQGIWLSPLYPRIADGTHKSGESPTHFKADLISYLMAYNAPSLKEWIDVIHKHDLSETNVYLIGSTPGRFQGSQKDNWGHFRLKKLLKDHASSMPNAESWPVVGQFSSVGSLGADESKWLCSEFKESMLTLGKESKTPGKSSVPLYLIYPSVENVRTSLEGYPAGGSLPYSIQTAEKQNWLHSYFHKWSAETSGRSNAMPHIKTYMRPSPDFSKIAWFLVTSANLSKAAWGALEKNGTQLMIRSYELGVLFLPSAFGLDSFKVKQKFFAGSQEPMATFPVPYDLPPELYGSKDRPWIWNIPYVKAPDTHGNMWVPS
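Signal: AlphaScreen proximity between streptavidin donor and anti-FITC acceptor beads on intact substrate. Reaction: Tdp1 1 nM, substrate 15 nM final, 5 min RT after 15 min compound preincubation.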
The depositor's hits bear a star; ? = inconclusive; nt = no result shown; [ ] = dose if it differs, or a comment. Unless noted, calls follow the shape of the dose curve; as a rule, active = well fitted curve in the direction sought with a large enough effect; inconclusive = small, poorly fitted or top-dose-only effect, or another doubt; inactive = no such curve, though single readings can be large; an effect the other way counts as inactive or inconclusive. % is scaled to controls: 0 for no effect and ±100 for the full control effect.

SMILES | ELG1 DNA repair | IL-1B inflam inh | TDP1 cell CPT | Giardia killer | DT40 TDP1 no CPT | TDP1 block
Cc1nn(-c2ccc(N3CCCC3)nn2)c(C)c1CCC(=O)Nc1ccc(F)c(Cl)c1 | nt | nt | 18µM* | nt | 26µM* | 7%
Cc1cc(C(=O)CN2C(=O)C(=O)N(Cc3ccccc3)C2=O)c(C)n1-c1ccc2c(c1)OCCO2 | -1% | 25 | 15µM* | -3 | 21µM* | 5%
Cc1ccc(NC(=O)Cn2cnc3c(oc4ccccc43)c2=O)cc1Cl | nt | nt | 1% | nt | -1% | 3%
CCCOc1ccc(CSc2ncn[nH]2)cc1 | ? | -22 | 4.6µM* | -6 | 5.8µM* | 8%
COc1ccc(C(=O)/C=C/c2cn(CC(O)CN3CCc4ccccc43)c3ccccc23)cc1OC (centres undefined) | nt | nt | 3.3µM* | nt | 4.1µM* | 10%
O=C(NCCCCCCNC(=O)c1cncc(O)c1)c1cncc(O)c1 | 1% | -5 | -3% | -11 | -11% | 1%
C=CC[C@H](CC(=O)N(CCO)Cc1ccccc1)C(=O)N[C@H](C)COC(=O)[C@@H](CC=C)CC(=O)OC(C)(C)C | ? | -9 | ? | 13 | 18µM* | 0%
COc1c2c(cc3oc(=O)c4c5ccc(O)cc5oc4c13)OC(C)(C)CC2 | nt | -15 | 16µM* | -26 | 16µM* | nt
O=C(NC(c1ccc(F)cc1)c1ccc2ccccc2n1)C1CCN(Cc2ccc3ccccc3n2)CC1 (centres undefined) | nt | -21 | ? | nt | 18µM* | nt
C[C@@H]1CN([C@H](C)CO)C(=O)CCCn2nncc2CO[C@H]1CN(C)C(=O)Cc1ccccc1 | nt | 4 | -1% | nt | -6% | nt
CCCCn1nc(C(=O)NC2CCCCCC2)c2ccccc2c1=O | 18µM* | 26 | ? | -16 | 13µM* | 0%
Cn1c(=O)n(C)c2cc(N3CCCCC3)c(NC(=O)c3ccc(Cl)cc3)cc21 | nt | nt | -3% | nt | -6% | 2%
Cc1ccc(CNC(=O)c2cc(-c3ccccc3C)nn2CC2CC(c3cccnc3)=NO2)cc1 (centres undefined) | ? | -5 | ? | 9 | 21µM* | -8%
CC(C)N(Cc1ccccc1)C(=O)COc1ccccc1 | 0% | 3 | ? | 4 | ? | nt
CC(=O)Nc1cc(-c2ccc(C(=O)NC3CC3)cc2)cn2c(-c3cccc(C(F)(F)F)c3)cnc12 | nt | -53* | ? | nt | 23µM* | nt
CCNC(=S)N/N=C(\C)c1ccc2ccccc2c1 | ? | nt | nt | nt | nt | 8%
COc1ccc([C@H]2CC(=O)C=C(c3ccc(Oc4ccccc4)cc3)C2)cc1OC | ? | -3 | 10µM* | -16 | 23µM* | 2%
c1ccc2c(c1)CCOC2CNCCCN1CCCCC1 (centres undefined) | 6% | ? | ? | 6 | ? | 6%
O=C(COC(=O)c1cc(Cl)ccc1[N+](=O)[O-])NCc1ccc(Cl)cc1Cl | 4% | 4 | -30% | -5 | -13% | 7%
CC(=O)c1ccc(N2CCN(C(=O)CCc3nnc4n(C)c(=O)c5sccc5n34)CC2)cc1 | nt | nt | -12% | nt | -22% | -3%
O=C(NCc1ccc(Cl)cc1)NC1COc2ccccc2C1 (centres undefined) | nt | nt | -1% | nt | -10% | -5%
COC(=O)c1cn(C(=O)c2ccc(OC)cc2)c2ccccc12 | 6% | 8 | 8.2µM* | 4 | 4.6µM* | nt
Cc1cccc(C)c1-n1nnnc1C(c1ccnc2ccccc12)N1CCN(CCN(C)C)CC1 (centres undefined) | nt | 3 | ? | nt | ? | nt
Cc1ccc(NC(=O)CN2C(=O)C(C)(C)c3cc(S(=O)(=O)N4CCCCC4)ccc32)c(Br)c1 | nt | nt | -21% | nt | ? | 3%
O=C(Cn1nnc2ccccc2c1=O)N[C@@H](Cc1ccccc1)C(=O)O | 0% | 1 | 3% | 41 | 19% | -1%
SMILES | ELG1 DNA repair | IL-1B inflam inh | TDP1 cell CPT | Giardia killer | DT40 TDP1 no CPT | TDP1 block
O=C(c1ccc2c(c1)OCO2)c1cn(Cc2ccc(Cl)cc2)c2ccc(F)cc2c1=O | nt | nt | ? | nt | 21µM* | 2%
COc1cc([N+](=O)[O-])cc(/C=N\NC(=O)C2COc3ccccc3O2)c1O (centres undefined) | -20% | 122 | ? | 6 | ? | 8%
CCc1cc(Cn2nc(-c3ccccc3)cc2C(=O)NCc2ccccc2OC)on1 | -3% | ? | ? | 12 | 21µM* | 3%
Cc1cc(C)c(NC(=O)c2cc(S(=O)(=O)N3CCN(c4ccccc4F)CC3)ccc2F)c(C)c1 | nt | nt | ? | nt | 4.1µM* | 3%
CN1C(=O)C(C)(C)c2cc(S(=O)(=O)N3CCCC(C(=O)Nc4ccc(Cl)cc4)C3)ccc21 (centres undefined) | ? | -12 | ? | 1 | 18µM* | nt
CCOC(=O)CCS(=O)(=O)c1ccc(-c2ccc(S(=O)(=O)CCC(=O)OCC)cc2)cc1 | 8% | -99* | -13% | -13 | -12% | 3%
CCOC(=O)Cc1ccc(Nc2nc(NCc3cccs3)nc3ccsc23)cc1 | nt | -84* | 21µM* | nt | 21µM* | nt
CCOc1ccccc1Nc1nnc(SCC(=O)N(C)C2CCS(=O)(=O)C2)s1 (centres undefined) | 1% | -61* | -21% | -13 | ? | 0%
COc1cc(OC)c2cc(-c3ccncc3)cnc2c1 | nt | nt | 24µM* | nt | 27µM* | 11%
Cc1ccccc1OCc1nnc(SCC(=O)Nc2ccc3c(c2)OCO3)n1C | 0% | 0 | 4% | 2 | -12% | 10%
CCN(CC)C(=O)c1cccc(-c2csc(C(C)(NC(C)=O)c3ccc(OC)cc3)n2)c1 (centres undefined) | nt | -15 | ? | nt | 13µM* | nt
O=C(c1ccco1)N1CCN(Cc2nc(-c3cccs3)no2)CC1 | ? | 0 | 1% | 10 | -1% | 5%
CSc1ccc(C(=O)N2CCc3c(cnc(C)c3CNC(=O)c3cncs3)C2)cc1 | nt | nt | 0%[9.04 µM] | nt | ? | nt
CC1=NN(C(=O)Cc2ccccc2)C(O)(c2cccnc2)C1 (centres undefined) | 15% | 22 | 4.6µM* | 4 | 5.2µM* | 8%
O=C(NCCc1ccccn1)C1CC12CCN(C(=O)c1ccc(F)cc1Cl)CC2 (centres undefined) | nt | nt | 23%[9.04 µM] | nt | -10% | nt
N#CCCn1c(=O)c(-c2cccs2)nc2cnc(N3CCOCC3)nc21 | nt | nt | -1% | nt | 7% | nt
COc1cc(/C=N/NC(=O)C2COc3ccccc3O2)cc(OC)c1OC (centres undefined) | -19% | 8 | -4% | -14 | -28% | 3%
CC(NC(=O)Nc1ccc(Cl)cc1)C(c1cccs1)N1CCOCC1 (centres undefined) | -6% | -4 | ? | -17 | ? | 9%

Screening results (PubChem)
